# A selection: hits, their analogues and other compounds. The true share with any hit is near 2.6%.
# PAFAH2 FP inh = inhibitors of human PAFAH2; Q99487; recombinant PAFAH2, FP-rhodamine activity probe, fluorescence polarization; inhibition, % at 3.39 µM; 0.99% of 340,000 active; AID 492956;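 active = inhibition above the mean over all tested compounds plus 3 SD, cut at about 30% in these data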;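 also: inhibitors block probe labeling of enzyme so polarization drops; 0% = enzyme with DMSO and 100% = wells lacking PAFAH2 protein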
# pPAFAH FP inh = pPAFAH (human) enzyme inhibition; Q13093; recombinant pPAFAH, FP-rhodamine probe fluorescence polarization; inhibition, % at 3.39 µM; 1.5% of 330,000 active;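 active = inhibition above the mean inhibition across the screen plus 3 SD, cut at about 25% in these data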;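 also: inhibitors block binding of the rhodamine activity-based probe so polarization drops; 0% = enzyme with DMSO and 100% = wells lacking pPAFAH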
# Target sequence (Q13093 whole entry, looked up): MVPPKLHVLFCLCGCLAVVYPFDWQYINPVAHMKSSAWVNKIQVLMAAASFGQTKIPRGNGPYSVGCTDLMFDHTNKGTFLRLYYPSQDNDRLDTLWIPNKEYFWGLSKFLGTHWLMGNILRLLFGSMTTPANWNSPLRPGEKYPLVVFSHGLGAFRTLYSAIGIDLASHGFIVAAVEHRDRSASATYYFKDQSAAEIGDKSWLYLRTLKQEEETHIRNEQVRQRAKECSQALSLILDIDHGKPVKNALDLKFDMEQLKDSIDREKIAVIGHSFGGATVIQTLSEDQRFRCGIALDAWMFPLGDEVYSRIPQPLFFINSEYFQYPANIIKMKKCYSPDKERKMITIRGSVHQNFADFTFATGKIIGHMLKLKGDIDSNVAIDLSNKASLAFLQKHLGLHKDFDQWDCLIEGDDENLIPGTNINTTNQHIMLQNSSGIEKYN
# PKA-R2B act = activates the human PKA-R2B holoenzyme complex; P22694+P31323; activation, % at 11.4 µM; 0.079% of 340,000 active; PKA-R2B holoenzyme dissociation, Cy5-IP20 fluorescence polarization; R2B truncated from residue 108, S112A mutant; 0% DMSO only, 100% 113 µM cGMP;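 active = activation above a cutoff set at the mean over all compounds plus 3 SD, cut at about 18% in these data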;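 also: higher means more holoenzyme dissociation and a rise in polarization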
# PAFAH1B3 inh = PAFAH1B3 (human) inhibition; Q15102; recombinant PAFAH1B3, FP-rhodamine probe, fluorescence polarization; 0.28% of 340,000 active; inhibition, % at 3.39 µM; AID 492972;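 active = inhibition above the screen-wide average of all tested compounds plus 3 SD, cut at about 25% in these data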;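 also: 0% = enzyme with DMSO only and 100% = wells lacking PAFAH1B3 protein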
# PAFAH1B2 FP inh = PAFAH1B2 (human) inhibition. P68402. recombinant PAFAH1B2, FP-rhodamine activity probe, fluorescence polarization. inhibition, % at 3.39 µM. 1.2% of 340,000 active. AID 492953;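 active = inhibition above the mean of all tested compounds plus 3 SD, cut at about 24% in these data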;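 also: 0% = enzyme with DMSO and 100% = wells lacking PAFAH1B2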
# Target sequence (P68402 whole entry, looked up): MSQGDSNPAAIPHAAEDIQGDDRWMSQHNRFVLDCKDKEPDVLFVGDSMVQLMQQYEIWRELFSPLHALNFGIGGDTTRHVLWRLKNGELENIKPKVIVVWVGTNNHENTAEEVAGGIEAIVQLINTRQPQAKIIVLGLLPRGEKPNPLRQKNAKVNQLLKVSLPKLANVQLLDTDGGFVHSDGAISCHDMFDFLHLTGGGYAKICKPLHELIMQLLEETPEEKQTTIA
# PKA-R1A act = PKA-R1A complex activation. PKA-R1A dissociation, Cy5-IP20 fluorescence polarization; scaled: DMSO 0%, 113 µM cGMP 100%. P00514+P68181. activation, % at 11.4 µM. AID 504707. 0.083% of 340,000 active;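 active = percent activation above the mean of all tested compounds plus 3 SD, cut at about 19% in these data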;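 also: higher means more PKAc released from R1A so a rise in polarization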
# * hit, by the source's call; · = no result shown; + = active, no number.
SMILES,PAFAH2 FP inh,pPAFAH FP inh,PKA-R2B act,PAFAH1B3 inh,PAFAH1B2 FP inh,PKA-R1A act
Cc1ccc(CS(=O)(=O)CCC(=O)NCCc2ccccc2)cc1,3.4,24.6*,-3.2,1.1,7.2,1.8
O=C(O)c1ccccc1NS(=O)(=O)c1ccc(NNC(=S)Nc2ccc(OC(F)F)cc2)c([N+](=O)[O-])c1,70.1*,·,4.2,55.6*,59.8*,13.2
Cc1cc(C)nc(NNS(=O)(=O)c2ccc(F)c(Cl)c2)n1,2.2,1.3,0.0,-2.8,1.3,6.5
C[C@H](CO)N1C[C@H](C)[C@@H](CN(C)S(=O)(=O)c2cn(C)cn2)Oc2c(NS(=O)(=O)c3cccs3)cccc2C1=O,9.2,0.8,-10.0,5.0,4.6,-6.1
CNS(=O)(=O)c1cccc(C(=O)OCC(=O)C23CC4CC(CC(C4)C2)C3)c1,45.6*,6.5,-5.8,0.6,30.2*,3.0
COC(=O)Cn1c(CN2CCN(C(=O)c3ccco3)CC2)nc2c1c(=O)n(C)c(=O)n2C,2.2,-0.4,3.6,-1.8,2.3,14.0
O=C(Cc1nnc(NC(=O)c2ccccc2)s1)N/N=C/c1ccc(O)cc1,8.3,6.5,1.6,11.4,6.0,-13.9
CCc1cc(C(=O)N=Nc2c(O)[nH]c3ccc([N+](=O)[O-])cc23)c2ccccc2n1,0.7,33.3*,-12.1,8.3,-2.3,-3.8
CCCNC(=O)c1ccc2c(=O)c(O)c(-c3ccsc3)[nH]c2c1,-16.2,15.2,-6.8,38.1*,27.1*,-6.9
CC1(C)Cc2c(C#N)c(N3CCN(C(=O)c4ccco4)CC3)nc(-c3ccco3)c2CS1,17.0,31.9*,3.1,1.7,-3.0,3.1
Nc1nc(-c2ccc(NC(=O)c3ccco3)cc2)cs1,10.6,3.7,-11.3,7.7,4.6,-13.5
CC(C)(C)c1ccc(NC(=O)COC(=O)c2ccc(NS(=O)(=O)c3ccc(F)c(F)c3)cc2)cc1,23.8,30.6*,-1.7,-9.4,-6.3,-3.5
Cc1nn(-c2ccccc2)c(C)c1/C=C/C(=O)OCC(=O)Nc1ccc(S(N)(=O)=O)cc1,-24.1,-1.0,7.0,2.6,-2.4,-0.4
O=C(Nc1cccc(Cl)c1)N1CCN2C(=O)c3ccccc3C12c1ccccc1 (stereo not drawn),-6.2,-0.3,-6.8,-2.9,24.9*,-5.1
Nc1ccc2nc(-c3cccc(-c4nc5ccc(N)cc5[nH]4)c3)[nH]c2c1,6.7,6.0,9.8,30.5*,24.3*,-3.0
CC1CCc2c(sc(NC(=O)c3ccc(N4C(=O)CCC4=O)cc3)c2C(N)=O)C1 (stereo not drawn),1.1,3.4,-9.7,0.7,8.3,-2.9
Cc1cc(OCCN2CCOCC2)ccc1C(C)C,7.4,-0.1,-9.9,5.9,5.0,-5.2
CCc1cc(-c2n[nH]c(C)c2Oc2ccc(C(C)C)cc2)c(O)cc1O,7.1,31.0*,-10.4,13.4,5.5,-7.4
C/C(=N\OC(=O)c1ccc(C)cc1)c1c(C)nc2cc(C)ccn12,-1.1,2.3,-4.5,7.0,4.0,-15.5
Cc1ccc(N2NC(=O)/C(=C/c3ccc(-c4ccc(Cl)c(C(=O)O)c4)o3)C2=O)cc1C,15.0,0.2,4.2,10.2,1.6,2.5
O=C(c1cc(S(=O)(=O)N2CCOCC2)c(Cl)cc1Cl)N1CCCC1,-3.9,·,0.6,1.9,2.6,-4.5
COc1ccc(S(=O)(=O)Nc2ccc(Nc3ccccc3)cc2)cc1,·,27.1*,·,·,·,·
Cc1ccc(S(=O)(=O)NCCCCCC(=O)NCCc2ccccc2)cc1,-0.8,12.9,-4.8,13.3,29.8*,10.0
Cc1ccccc1NC1=C/C(=N\S(=O)(=O)c2cccs2)c2ccccc2C1=O,40.4*,20.9,-4.3,64.3*,24.6*,-2.4
CCCC(=O)NC(c1ccc2c(c1)OCO2)c1cc(Cl)c2cccnc2c1O (stereo not drawn),0.5,32.4*,2.1,7.2,2.3,-4.9
SMILES,PAFAH2 FP inh,pPAFAH FP inh,PKA-R2B act,PAFAH1B3 inh,PAFAH1B2 FP inh,PKA-R1A act
O=C(N/N=C/c1ccc[nH]1)c1cc2ccccc2cc1O,9.9,25.2*,2.0,21.8,7.2,16.7
COC(=O)CCC(=O)OC1(C)C(=O)C2=CN(Cc3ccco3)C(c3ccc(OC)cc3)=CC2=C(Br)C1=O (stereo not drawn),·,24.9*,·,·,·,·
CN(C)S(=O)(=O)c1ccc(C(=O)NNc2nc(-c3ccccc3)c3cc(Br)ccc3n2)cc1,-2.4,30.4*,-5.6,3.8,2.6,-6.8
O=C(Nc1ccc(C(=O)N2CCCC2)cc1)c1cc(F)c(F)cc1Cl,·,·,1.4,·,·,5.9
COC(=O)c1c(C)[nH]c(C(=O)OC(C)C(=O)N(C)C2CCCCC2)c1C (stereo not drawn),1.9,25.7*,0.4,6.3,3.0,-4.0
O=C(Nc1ccccc1Br)c1cc(=O)c2ccccc2o1,-3.1,3.8,10.9,2.9,-1.0,0.6
Cc1ccc(NS(=O)(=O)c2cccs2)c(C)c1,-12.1,27.6*,-1.4,4.0,4.0,-0.7
CCCN1CCN(CCCNC(=O)C(CC)n2nc(C)n3c(cc4occc43)c2=O)CC1 (stereo not drawn),-3.6,0.2,-7.8,8.5,-0.5,3.3
Nc1nccnc1C(=O)OCC(=O)C12CC3CC(CC(C3)C1)C2,28.0,-7.1,-3.5,5.4,22.0,2.1
Cc1ccc(C(=O)NC(=S)N(C)C2CCCCC2)cc1,4.7,12.2,3.0,-3.4,3.7,-5.1
O=C(CCSc1ccc(Cl)cc1)NC1CCCC1,-1.7,4.6,-1.8,9.8,25.7*,2.1
COc1ccc(-c2n[nH]c(C)c2-c2ccc(Cl)cc2)c(O)c1,-4.1,17.6,-6.0,9.8,6.9,-8.6
CN(C)c1ccc(C(=O)OCC(=O)Nc2cccc(S(=O)(=O)N3CCCC3)c2)cc1,85.5*,26.9*,-6.8,3.1,5.3,-11.9
O=C1Cc2cc(S(=O)(=O)N3CCCCC3)ccc2N1,5.1,3.5,13.0,2.3,4.0,-0.2
COc1cc(-c2nc(-c3ccc4c(c3)-c3ccccc3S4(=O)=O)c(-c3ccccc3)[nH]2)cc(OC)c1O,-2.0,27.2*,-5.7,22.1,3.4,-19.8
O=C1CCC/C=C\C[C@@H](CC(=O)N(CCO)Cc2ccccc2)C(=O)N[C@H](Cc2c[nH]c3ccccc23)CO1,9.5,-3.6,-3.4,4.9,5.3,2.6
CCCCCC(=O)N1C[C@@H](n2cc(-c3ccc(F)cc3)nn2)[C@H](O)C[C@@H]1c1ccc(OC)cc1,·,·,-6.5,·,·,-8.2
Cc1cc(OCC(=O)OCC(=O)N2CCc3ccccc3C2)ccc1Cl,3.9,9.6,4.4,8.7,0.2,-3.2
COc1ccc(NS(=O)(=O)c2ccc(NC(=O)Cc3cccs3)cc2)cc1,-6.7,25.6*,-3.4,6.1,7.5,-0.4
Cc1[nH]c2ccccc2c1N=Nc1cccc(C(=O)O)c1,6.7,5.2,-1.1,8.1,1.6,4.4
COc1ccc(S(=O)(=O)Nc2ccccc2)cc1,13.0,18.1,-14.3,6.8,6.4,0.0
COc1cccc2c1C(=O)c1c(O)c3c(c(O)c1C2=O)C[C@@](O)(C(C)=O)C[C@@H]3O[C@H]1C[C@H](N)[C@H](O)[C@H](C)O1,54.1*,·,10.3,37.2*,51.0*,-11.1

# Source: PubChem (The Scripps Research Institute Molecular Screening Center)
